Experimental data as given in PubChem BioAssay (NCATS).
Results filed as inconclusive are left out. Calls of active or inactive are those of the source. Calls come from the whole dose curve; as a rule, active = well fitted curve in the direction sought with a large enough effect; inconclusive = small, poorly fitted or top-dose-only effect, or another doubt; inactive = no such curve, though single readings can be large; an effect the other way counts as inactive or inconclusive.

Legend:
[1] = Quantitative High-Throughput drug screen in 47 multiple myeloma cell lines against the NCATS MIPE library collection: FR4_PLB cell viability assay (AID 1918924; note: nearly all actives have a fitted effect of over 35% in size)
Outline: (§1)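 Steps: seed 500 cells per well; pin-transfer MIPE 4.0 library; incubate 48 h at 37C, 5% CO2, humidified; add CellTiter-Glo, 5 min room temperature; read luminescence.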

[2] = Quantitative High-Throughput drug screen in 47 multiple myeloma cell lines against the NCATS MIPE library collection: Delta47_JCRB cell viability assay (AID 1918925; note: nearly all actives have a fitted effect of over 45% in size)
Outline: (§2)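 We plated 500 myeloma cells per well, pinned in MIPE 4.0 compounds, and incubated for 48 hours at 37C. ATP was then quantified with CellTiter-Glo, with DMSO and media-only wells defining 100% and 0%.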

[3] = Quantitative High-Throughput drug screen in 47 multiple myeloma cell lines against the NCATS MIPE library collection: AMO1_DSMZ cell viability assay (AID 1918927; note: nearly all actives have a fitted effect of over 30% in size)
Outline: as §2

[4] = Quantitative High-Throughput drug screen in 47 multiple myeloma cell lines against the NCATS MIPE library collection: ARP1_JJKsccF8 cell viability assay (AID 1918928; note: nearly all actives have a fitted effect of over 40% in size)
Outline: (§3)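 Each line was plated at 500 cells/well and treated 48 h with library drugs. Viability came from CellTiter-Glo luminescence relative to DMSO and cell-free medium controls.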

[5] = Quantitative High-Throughput drug screen in 47 multiple myeloma cell lines against the NCATS MIPE library collection: ARD_JJKsccE7 cell viability assay (AID 1918929)
Outline: as §2

[6] = Quantitative High-Throughput drug screen in 47 multiple myeloma cell lines against the NCATS MIPE library collection: Karpas620_DSMZ cell viability assay (AID 1918959); note: nearly all actives have a fitted effect of over 30% in size
Outline: as §1

[7] = Quantitative High-Throughput drug screen in 47 multiple myeloma cell lines against the NCATS MIPE library collection: KHM11_PLB cell viability assay (AID 1918962); note: nearly all actives have a fitted effect of over 35% in size
Outline: as §1

[8] = Quantitative High-Throughput drug screen in 47 multiple myeloma cell lines against the NCATS MIPE library collection: INA6_PLB cell viability assay (AID 1918965; note: nearly all actives have a fitted effect of over 55% in size)
Outline: (§4)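 CellTiter-Glo luminescence (ATP) after 48 h compound exposure, 37C/5% CO2; 500 cells/well; MIPE 4.0 approved/investigational drugs pinned in; DMSO = 100%, media only = 0% viability.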

[9] = Quantitative High-Throughput drug screen in 47 multiple myeloma cell lines against the NCATS MIPE library collection: H1112_PLB cell viability assay (AID 1918967; note: nearly all actives have a fitted effect of over 30% in size)
Outline: as §2

[10] = Quantitative High-Throughput drug screen in 47 multiple myeloma cell lines against the NCATS MIPE library collection: KMS27_JCRB cell viability assay (AID 1918970); note: nearly all actives have a fitted effect of over 30% in size
Outline: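 Luminescent ATP read-out (CellTiter-Glo, 5 min at room temperature) after 48 h compound exposure of 500 KMS27_JCRB cells per well; DMSO wells define full viability and media-only wells zero.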

[11] = Quantitative High-Throughput drug screen in 47 multiple myeloma cell lines against the NCATS MIPE library collection: EJM_DSMZ cell viability assay (AID 1918926; note: nearly all actives have a fitted effect of over 30% in size)
Outline: as §2

[12] = Quantitative High-Throughput drug screen in 47 multiple myeloma cell lines against the NCATS MIPE library collection: KMM1_JCRB cell viability assay (AID 1918960); note: nearly all actives have a fitted effect of over 30% in size;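 for viability (% of DMSO): 100% = DMSO-treated cells and 0% = medium-only wells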
Outline: as §3

[13] = Quantitative High-Throughput drug screen in 47 multiple myeloma cell lines against the NCATS MIPE library collection: JIM3_ECACC cell viability assay (AID 1918963; note: nearly all actives have a fitted effect of over 35% in size)
Outline: as §1

[14] = Quantitative High-Throughput drug screen in 47 multiple myeloma cell lines against the NCATS MIPE library collection: JJN3_DSMZ cell viability assay (AID 1918966; note: nearly all actives have a fitted effect of over 50% in size)
Outline: as §2

[15] = Quantitative High-Throughput drug screen in 47 multiple myeloma cell lines against the NCATS MIPE library collection: Karpas25_ECACC cell viability assay (AID 1918968; note: nearly all actives have a fitted effect of over 35% in size)
Outline: as §2

[16] = Quantitative High-Throughput drug screen in 47 multiple myeloma cell lines against the NCATS MIPE library collection: KMS12BM_JCRB cell viability assay (AID 1918971); note: nearly all actives have a fitted effect of over 35% in size
Outline: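 Viability readout: CellTiter-Glo luminescence following 5 min room-temperature incubation with reagent. Prior exposure: 48 h, 37C, humidified 5% CO2, 500 cells per well.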

[17] = Quantitative High-Throughput drug screen in 47 multiple myeloma cell lines against the NCATS MIPE library collection: Karpas417_ECACC cell viability assay (AID 1918961); details: Karpas417 myeloma viability, CellTiter-Glo ATP luminescence, 48 h; viability (% of DMSO): at 45.8 µM (top of the series)
Outline: as §4

[18] = Quantitative High-Throughput drug screen in 47 multiple myeloma cell lines against the NCATS MIPE library collection: JIM1_ECACC cell viability assay (AID 1918964)
Outline: as §2
Potency is the fitted concentration of half-maximal effect.

CC(C)(O)C(=O)Nc1ccc([N+](=O)[O-])c(C(F)(F)F)c1
active: Potency [2] 7.43 µM | Potency [3] 11.8 µM | Potency [5] 23.5 µM | Potency [6] 18.7 µM | Potency [7] 20.9 µM | Potency [8] 7.43 µM | Potency [9] 9.35 µM | Potency [10] 14.8 µM
inactive: Potency [1] | Potency [4]

O=c1cccc2n1CC1CNC[C@H]2C1
active: Potency [3] 13.2 µM | Potency [6] 13.2 µM | Potency [12] 11.8 µM | Potency [8] 14.8 µM | Potency [15] 23.5 µM
inactive: Potency [1] | Potency [11] | Potency [7] | Potency [13] | Potency [14] | Potency [16]

C[C@]12CC[C@H]3[C@@H](CCC4=CC(=O)CC[C@@]43C)[C@H]1CC[C@H]2OC(=O)CCC1CCCC1
inactive: Potency [1] | Potency [2] | Potency [6] | Potency [12] | Potency [15] | Potency [10]
active: Potency [11] 16.6 µM

CN[C@@H]1Cc2cccc3[nH]c(=O)n(c23)C1
active: Potency [1] 11.8 µM
inactive: Potency [2] | Potency [6] | Potency [12] | Potency [13] | Potency [8] | Potency [14] | Potency [10]

COc1cccc2c1[C@]13CCN(CC4CC4)[C@H](C2)[C@]1(OC)CCC(=O)C3
active: viability (% of DMSO) [17] 89.4%
inactive: Potency [1] | Potency [11] | Potency [3] | Potency [4] | Potency [6] | Potency [12] | Potency [7] | Potency [13] | Potency [8] | Potency [9] | Potency [10]

CN1[C@H]2CC(O)C[C@H]1[C@H]1O[C@H]12 (stereo partly specified)
inactive: Potency [3] | Potency [6] | Potency [12] | Potency [10]
active: Potency [1] 26.4 µM | Potency [11] 20.9 µM | Potency [4] 20.9 µM | Potency [7] 14.8 µM | Potency [13] 9.35 µM | Potency [8] 8.33 µM | Potency [14] 18.7 µM | Potency [9] 16.6 µM | Potency [15] 5.9 µM | Potency [16] 18.7 µM

CC(=Cc1csc(C)n1)[C@@H]1C[C@H]2O[C@@H]2CCC[C@H](C)[C@@H](O)[C@@H](C)C(=O)C(C)(C)[C@@H](O)CC(=O)O1
inactive: Potency [1] | Potency [11] | Potency [4] | Potency [13] | Potency [8] | Potency [9] | Potency [15] | Potency [16]
active: Potency [3] 0.001 µM | Potency [12] 0.001 µM | Potency [18] 0.001 µM | Potency [14] 0.264 µM

O=c1[nH]c2ccccc2n1C1CCN(Cc2ccc(-c3[nH]c4cc5ncnc5cc4nc3-c3ccccc3)cc2)CC1
inactive: Potency [7]
active: Potency [1] 23.5 µM | Potency [2] 1.87 µM | Potency [4] 14.8 µM | Potency [17] 1.48 µM | Potency [13] 5.9 µM | Potency [18] 4.69 µM | Potency [8] 1.48 µM | Potency [14] 29.6 µM | Potency [9] 0.833 µM | Potency [15] 8.33 µM | Potency [10] 18.7 µM

O=[N+]([O-])c1ncc[nH]1
inactive: Potency [1] | Potency [2] | Potency [3] | Potency [4] | Potency [6] | Potency [12] | Potency [17] | Potency [13] | Potency [14] | Potency [9] | Potency [10]

Cc1c(C(=O)c2cccc3ccccc23)c2cccc3c2n1[C@H](CN1CCOCC1)CO3
active: Potency [1] 23.5 µM | Potency [2] 14.8 µM | Potency [4] 26.4 µM | Potency [6] 8.33 µM | Potency [12] 5.26 µM | Potency [7] 16.6 µM | Potency [13] 23.5 µM | Potency [8] 23.5 µM | Potency [14] 16.6 µM | Potency [9] 23.5 µM | Potency [16] 18.7 µM

COc1cc2cc(c1Cl)N(C)C(=O)C[C@H](OC(=O)C(C)C)[C@]1(C)O[C@H]1[C@H](C)[C@@H]1C[C@@](O)(NC(=O)O1)[C@H](OC)C=CC=C(C)C2
inactive: Potency [1] | Potency [2] | Potency [3] | Potency [4] | Potency [5] | Potency [12] | Potency [7] | Potency [13] | Potency [18] | Potency [8] | Potency [14] | Potency [15] | Potency [10]

CC=C(C)C(=O)N[C@@H](c1ccccc1)[C@@H](O)C(=O)O[C@H]1C[C@@]2(O)[C@@H](OC(=O)c3ccccc3)[C@@H]3[C@]4(OC(C)=O)CO[C@@H]4C[C@H](O)[C@@]3(C)C(=O)[C@H](OC(C)=O)C(=C1C)C2(C)C
inactive: Potency [1] | Potency [11] | Potency [4] | Potency [13] | Potency [8]
active: Potency [5] 0.001 µM | Potency [10] 0.0012 µM

CC(C)(C)[C@]1(O)C[C@@H]2OC(=O)C[C@@]23C(=O)O[C@@H]2OC(=O)[C@H](O)C213 (stereo partly specified)
active: Potency [18] 0.0332 µM
inactive: Potency [1] | Potency [11] | Potency [3] | Potency [4] | Potency [6] | Potency [12] | Potency [13] | Potency [8] | Potency [9] | Potency [10]

CCOC(=O)c1cncn1[C@H](C)c1ccccc1
active: Potency [16] 5.26 µM
inactive: Potency [1] | Potency [11] | Potency [3] | Potency [12] | Potency [7] | Potency [13] | Potency [18] | Potency [8] | Potency [9] | Potency [15] | Potency [10]
